The source made the active and inactive calls. Calls come from the whole dose curve; as a rule, active = well fitted curve in the direction sought with a large enough effect; inconclusive = small, poorly fitted or top-dose-only effect, or another doubt; inactive = no such curve, though single readings can be large; an effect the other way counts as inactive or inconclusive.
target: Cytochrome P450 3A4 (Homo sapiens) (UniProt P08684); assay: qHTS Assay for Activators of Cytochrome P450 3A4 (AID 885); conditions: recombinant CYP3A4, Luciferin-PPXE luminescence, 60 min; series mostly up to 57.1 µM; note: nearly all actives have a fitted effect of over 65% in size
Sequence (P08684 whole entry, looked up): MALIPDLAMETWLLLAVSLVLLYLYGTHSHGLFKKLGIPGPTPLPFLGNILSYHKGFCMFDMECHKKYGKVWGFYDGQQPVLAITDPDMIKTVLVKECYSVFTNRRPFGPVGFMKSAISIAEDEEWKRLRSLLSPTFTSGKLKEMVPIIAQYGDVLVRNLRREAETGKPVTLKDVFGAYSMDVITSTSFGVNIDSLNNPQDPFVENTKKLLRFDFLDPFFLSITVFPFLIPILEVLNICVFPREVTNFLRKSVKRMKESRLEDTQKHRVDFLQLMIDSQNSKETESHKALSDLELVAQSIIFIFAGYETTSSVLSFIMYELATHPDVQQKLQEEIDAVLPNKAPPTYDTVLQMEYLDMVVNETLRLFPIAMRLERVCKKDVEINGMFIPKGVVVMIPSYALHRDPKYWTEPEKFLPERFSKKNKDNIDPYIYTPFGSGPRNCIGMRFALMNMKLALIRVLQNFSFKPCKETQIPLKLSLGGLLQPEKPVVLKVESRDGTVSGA
Procedure, shortened: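 Activators are scored by enhanced luminescence from CYP3A4 conversion of luciferin-PPXE (25uM, equal to KM) to luciferin, after 60 min at RT with an NADPH-regenerating system.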

Potency, inactive:
COc1cc2cc[n+]3cc4c(OC)c(OC)ccc4cc3c2cc1OC
COc1cc(-c2cc(=O)c3c(O)c(OC)c(OC)c(OC)c3o2)cc(OC)c1OC
CC1(C)CC2C1CCC1(C)OC2(C)CCC1O (stereo not given)
O=C(CCc1ccc(O)cc1)c1c(O)cc(O)cc1O[C@H]1OC(CO)C(O)C(O)C1O (stereo not given in full)
CC1(C)C[C@@H]2C(=O)CCC3O[C@@]3(C)CCC21 (stereo not given in full)
CC(=O)OC1CC(OC(C)=O)[C@]2(C)C(CC(=O)[C@]3(C)C2CC[C@@]2(C)C(C(=O)O)OC(=O)C4OC423)C1(C)C (stereo not given in full)
CC(C)=CCc1c(O)cc2oc(C)cc(=O)c2c1O
CC1(C)OC2CC3C4CC(F)C5=CC(=O)C=C[C@@]5(C)[C@@]4(F)C(O)C[C@@]3(C)[C@]2(C(=O)CO)O1 (stereo not given in full)
C=C1C(=O)OC2CC1C(OC(C)=O)CC(C)=CCCC(C)=CCC[C@@]2(C)O (stereo not given in full)
Oc1ccc(C2Oc3cc(O)cc(O)c3CC2O)cc1 (stereo not given)
O=c1cc(-c2ccc(O)cc2)oc2cc(O)ccc12
S=c1ccss1
COC(=O)CC1C(C)(C)C2(O)OC34CC2C(=O)[C@@]1(C)C3CC[C@]1(C)C4=CC(=O)OC1c1ccoc1 (stereo not given in full)
COc1ccc(C(=O)c2ccc(O)cc2)c(O)c1O
COc1cccc(O)c1O
O=C(/C=C/c1ccccc1)c1ccc(O)cc1
CCOC(=O)c1c(C)cc(O)c(C=O)c1O
COc1ccc(-c2coc3c(O)c(OC)ccc3c2=O)cc1
CCOC(=O)CCC(=O)O[C@H]1C(O[C@@H]2C(C)[C@H](O[C@H]3C[C@@](C)(OC)C(O)C(C)O3)C(C)C(=O)OC(CC)[C@@](C)(O)C(O)[C@H](C)C(=O)C(C)C[C@]2(C)O)OC(C)CC1N(C)C (stereo not given in full)
CC1(C)C(=O)C2C[C@]3(O)C4=CC(=O)OC(c5ccoc5)[C@]4(C)CCC3[C@](C)(C2=O)C1CC(=O)O (stereo not given in full)
COc1cc(OC)c(C(C)=O)c(O)c1C
CC(=O)OC1CC2C(C)(C)C(=O)[C@@H]3OC3[C@@]2(C)C2CC[C@]3(C)C(=CC(=O)OC3c3ccoc3)[C@]12C (stereo not given in full)
CC1(C)CCC2(C(=O)O)CC[C@]3(C)C(=CCC4[C@]5(C)CCC(O)C(C)(C)C5C(O)C[C@]43C)C2C1 (stereo not given in full)
CC1(C)CC2/C(CO)=C/C=C/[C@](C)(O)CC[C@]21O (stereo not given in full)
COc1c(O)cc2c(-c3ccccc3)cc(=O)oc2c1OC
COC(=O)CC1C(C)(C)C(OC(C)=O)C2CC3=C4CC(=O)OC(c5ccoc5)[C@]4(C)CCC3[C@@]1(C)C2=O (stereo not given in full)
Oc1ccc2c(c1)OC(c1ccc(O)c(O)c1)C(O)C2 (stereo not given)
C#C[C@]1(O)CCC2C3CCC4=Cc5oncc5C[C@@]4(C)C3CC[C@@]21C (stereo not given in full)
CC(=O)OC1CC2C(C)(C)C=CC(=O)[C@@]2(C)C2CC[C@@]3(C)C(c4ccoc4)OC(=O)C4OC43[C@]12C (stereo not given in full)
CC1(C)CCCC2(C)C3C(O)CC2(C)C(O)C31 (stereo not given)
CC(Oc1ccccc1)C(=O)NC1C(=O)N2C(C(=O)O)C(C)(C)S[C@@H]12 (stereo not given in full)

test system: not listed separately; assay: Confirmation and Secondary Assay for Modulators of Hemoglobin Beta Chain Splicing at IVS2 654 locus (AID 910); conditions: HeLa EGFP-654 splicing reporter, GFP fluorescence, 48 h; series mostly up to 46.1 µM;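 note: HeLa cells stably carrying EGFP split by mutant beta-globin IVS2-654 intron; per-well total GFP intensity by laser scanning cytometry after 2-day treatment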
Procedure, shortened: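 Readout: per-well total peak green fluorescence (488 nm ex, 500–520 nm em) from objects 5–250 µm, reflecting correct splicing of an EGFP-654 reporter. Compounds were applied for 2 days at 37 °C to overnight-plated HeLa EGFP-654 cells; controls were DMSO and 500 nM IVS2-654 PNA.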

Potency, inactive:
COc1cc2cc[n+]3cc4c(OC)c(OC)ccc4cc3c2cc1OC
COc1cc(-c2cc(=O)c3c(O)c(OC)c(OC)c(OC)c3o2)cc(OC)c1OC
CC1(C)CC2C1CCC1(C)OC2(C)CCC1O (stereo not given)
O=C(CCc1ccc(O)cc1)c1c(O)cc(O)cc1O[C@H]1OC(CO)C(O)C(O)C1O (stereo not given in full)
CC1(C)C[C@@H]2C(=O)CCC3O[C@@]3(C)CCC21 (stereo not given in full)
CC(=O)OC1CC(OC(C)=O)[C@]2(C)C(CC(=O)[C@]3(C)C2CC[C@@]2(C)C(C(=O)O)OC(=O)C4OC423)C1(C)C (stereo not given in full)
COc1ccc2c(=O)c(CC(=O)O)coc2c1
CC(CCC(=O)O)C1CCC2C3CC[C@H]4CC(O)CC[C@@]4(C)C3CC(O)[C@]12C (stereo not given in full)
CC1(C)OC2CC3C4CC(F)C5=CC(=O)C=C[C@@]5(C)[C@@]4(F)C(O)C[C@@]3(C)[C@]2(C(=O)CO)O1 (stereo not given in full)
C=C1C(=O)OC2CC1C(OC(C)=O)CC(C)=CCCC(C)=CCC[C@@]2(C)O (stereo not given in full)
Oc1ccc(C2Oc3cc(O)cc(O)c3CC2O)cc1 (stereo not given)
O=c1cc(-c2ccc(O)cc2)oc2cc(O)ccc12
S=c1ccss1
COC(=O)CC1C(C)(C)C2(O)OC34CC2C(=O)[C@@]1(C)C3CC[C@]1(C)C4=CC(=O)OC1c1ccoc1 (stereo not given in full)
COc1ccc(C(=O)c2ccc(O)cc2)c(O)c1O
O=C(/C=C/c1ccccc1)c1ccc(O)cc1
CCOC(=O)c1c(C)cc(O)c(C=O)c1O
COc1ccc(-c2coc3c(O)c(OC)ccc3c2=O)cc1
CC1(C)OC2CC3C4CCC5=CC(=O)C=C[C@@]5(C)[C@]4(F)C(O)C[C@@]3(C)[C@]2(C(=O)CO)O1 (stereo not given in full)
COC(=O)/C(C)=C/CC12OC(C)(C)C3CC(C=C4C(=O)c5cc6c(c(CCC(C)(C)Cl)c5OC431)OC1(C)CCC(=C(C)C)C6C1)C2=O (stereo not given)
CC(N)C(O)c1cccc(O)c1 (stereo not given)
CC(=O)OCC1OC(n2c(Br)nc3c(=O)[nH]c(N)nc32)C(OC(C)=O)C1OC(C)=O (stereo not given)
C[C@]12CCC3c4ccc(OC(=O)c5ccccc5)cc4CCC3C1CCC2=O (stereo not given in full)
CCOC(=O)CCC(=O)O[C@H]1C(O[C@@H]2C(C)[C@H](O[C@H]3C[C@@](C)(OC)C(O)C(C)O3)C(C)C(=O)OC(CC)[C@@](C)(O)C(O)[C@H](C)C(=O)C(C)C[C@]2(C)O)OC(C)CC1N(C)C (stereo not given in full)
CC1(C)C(=O)C2C[C@]3(O)C4=CC(=O)OC(c5ccoc5)[C@]4(C)CCC3[C@](C)(C2=O)C1CC(=O)O (stereo not given in full)
COc1cc(OC)c(C(C)=O)c(O)c1C
CC(=O)OC1CC2C(C)(C)C(=O)[C@@H]3OC3[C@@]2(C)C2CC[C@]3(C)C(=CC(=O)OC3c3ccoc3)[C@]12C (stereo not given in full)
CC1(C)CCC2(C(=O)O)CC[C@]3(C)C(=CCC4[C@]5(C)CCC(O)C(C)(C)C5C(O)C[C@]43C)C2C1 (stereo not given in full)
COC(=O)CC1C(C)(C)C(OC(C)=O)C2CC3=C4CC(=O)OC(c5ccoc5)[C@]4(C)CCC3[C@@]1(C)C2=O (stereo not given in full)
Oc1ccc2c(c1)OC(c1ccc(O)c(O)c1)C(O)C2 (stereo not given)
C#C[C@]1(O)CCC2C3CCC4=Cc5oncc5C[C@@]4(C)C3CC[C@@]21C (stereo not given in full)
CC(=O)OCC(=O)[C@@]12OC(C)(C)OC1CC1C3CC(F)C4=CC(=O)C=C[C@@]4(C)[C@@]3(F)C(O)C[C@]12C (stereo not given in full)
CC1(C)CCCC2(C)C3C(O)CC2(C)C(O)C31 (stereo not given)
C=C1C[C@@]23C[C@@]1(O)CCC2[C@@]12C=CC(O)[C@](C)(C(=O)O1)C2C3C(=O)O (stereo not given in full)
